# Source: PubChem (several laboratories)
# Peg3 prom inh: Peg3 promoter activity inhibition. inhibition, % at 20 µM. HeLa PEG-Prom luciferase reporter, luminescence, overnight. 360,000 compounds, 1.7% hits;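 active = inhibition of at least 50% at 20 µM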
# TRPM1 prom inh: reduces MITF-dependent TRPM1 promoter luciferase signal; SK-MEL-5 TRPM1 promoter luciferase, 24 h; inhibition, % at 12.5 µM; 330,000 compounds, 0.83% hits; AID 488899;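 active = mean inhibition across replicates of 60% or more, whatever share of single replicates reaches that level; inconclusive = some that reach 60%, reason not given; inactive = mean inhibition across replicates below 60%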
# CF NFkB inh: inhibitors of cystic fibrosis induced NF-kB. inhibition, % at 5 µM. 360,000 compounds, 0.86% hits. KKLEB NF-kB-GFP reporter, PAF-induced, GFP fluorescence overnight;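 active = at least 50% inhibition at 5 µM, scaled per plate between neutral and stimulator controls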;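 also: PAF is a Pseudomonas aeruginosa culture filtrate used as stimulus; plate controls were PAF-stimulated DMSO wells for no effect and unstimulated DMSO wells for full effect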
# HIF-2a block: inhibitors of HIF-2a. 786-0 RCC cells HIF-2a reporter, luciferase luminescence, overnight. inhibition, % at 18.8 µM. 360,000 compounds, 0.72% hits. AID 624352;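 active = inhibition of the luminescence signal of 40% or more relative to plate controls, in a single-dose primary screen at 18.75 µM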
# Shn3 3UTR inh: Schnurri-3 reporter inhibition in Clone20 osteoblasts; AID 588674; inhibition, % at 12.5 µM; 360,000 compounds, 0.52% hits; Clone20 osteoblast Shn3 3'UTR firefly luciferase, 24 h;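 active = mean inhibition of at least 75% with every replicate also reaching 75%; inconclusive = mean inhibition at least 75% but some replicate below; inactive = mean inhibition below 75%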;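 also: 0% = median of neutral control wells and 100% = pilot-screen positive control compound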
# KKLEB cytotox: counter-screen for CF NF-kB inhibitors: cytotoxicity | KKLEB CF airway cells viability, ATPlite luminescence, overnight; hits give low values; cells stimulated with P. aeruginosa culture filtrate | activity change (cytotoxicity), % at 5 µM | 360,000 compounds, 0.36% hits;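 active = corrected activity change at or below -50% at 5 µM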
# * marks the source's active call; other numbers are inactive results; ? = inconclusive; . = no result shown. Hits are enriched below; roughly 2.8% of the tested compounds scored in any of these assays.
SMILES,Peg3 prom inh,TRPM1 prom inh,CF NFkB inh,HIF-2a block,Shn3 3UTR inh,KKLEB cytotox
Cc1ccc2nsnc2c1S(=O)(=O)N(Cc1cc2cccc(C)c2[nH]c1=O)CC1CCCO1 (stereo not given),84*,9,35,6,21,-20
O=C1NC(=O)C(=C2CCOC2=O)N1,4,.,-13,7,-8,3
Cc1cc2ccccc2n2c(SCC(=O)Nc3ccc(S(=O)(=O)N4CCCCC4)cc3)nnc12,11,5,-9,5,13,-7
COc1ccc(C(=O)/C=C/c2ccc(OC)c(Cn3nnc4ccccc43)c2)cc1,52*,24,18,36,-4,-34
CC(C)N1CCc2c(sc(NC(=O)c3ccc(C(=O)c4ccccc4)cc3)c2C(N)=O)C1,59*,3,7,7,20,-13
Nc1nc(SCn2nnc3ccccc3c2=O)n[nH]1,12,2,-6,-9,-4,-9
COc1cccc(OCC(=O)O/N=C(\N)c2ccncc2)c1,-129,-33,6,-145,-33,4
Cc1nn(-c2ccc(F)cc2)c2sc(C(=O)OCC(=O)N3CCC(C)CC3)cc12,22,-3,-23,13,-8,-3
COc1cccc2c(SCC(=O)N/N=C/c3ccc(O)c(O)c3)cc(C)nc12,22,-7,16,0,9,-11
C#CCOCCOCCOCCNc1nc(N2CCN(C(=O)CCCCCCCCCCNC(=O)Cn3cc(CCCCCN)nn3)CC2)nc(N2CCN(C(=O)CCCCCCCCCCNC(=O)[C@H]([C@@H](C)CC)n3cc(CCCCCN)nn3)CC2)n1,96*,97*,-21,-3,79,-4
COCC(=O)OCC(=O)N1N=C(c2ccc(Cl)cc2)CC1c1ccco1 (stereo not given),-7,11,14,5,-4,11
Cc1nc(C(=O)Nc2ccccc2Cl)cc2c1[nH]c1ccccc12,85*,22,28,-39,-18,-21
O=C(OCCN1C(=O)c2cccc3c(N4CCOCC4)ccc(c23)C1=O)c1ccccc1Cl,35,41,10,3,86*,-5
CC(C)N1CCc2c(sc(NC(=O)c3ccc(S(=O)(=O)N4CCCCC4C)cc3)c2C(N)=O)C1 (stereo not given),68*,36,15,12,13,3
Cc1ccsc1/C=C/c1ccc2cccc(O)c2n1,80*,-3,5,-128,-31,-20
Cc1cccc(Cn2nnc3c2C(=O)c2ccccc2C3=O)c1,40,46,62*,-26,17,-5
COc1cc(-c2cc3nc(NCCc4ccncc4)ccn3n2)cc(OC)c1OC,-28,.,-82,-74,-3,4
CCN(CC)S(=O)(=O)c1cc(NC(=O)CNc2cccc(S(=O)(=O)N3CCCC3)c2)ccc1C,16,34,14,26,91*,-18
O=C(NCc1ccccc1F)c1ccc(S(=O)(=O)N2CCCC2)cc1,2,.,8,3,-18,1
COc1ccc(CN2C(=NC(=O)CCc3ccccc3)SC3CS(=O)(=O)CC32)cc1 (stereo not given),35,1,-10,9,22,11
O=C(CSc1n[nH]c(-c2ccc(Br)cc2)n1)N1CCOCC1,-7,4,-12,-7,-9,9
CCCCSC(=S)NC1CCS(=O)(=O)C1 (stereo not given),18,38,40,32,-18,-11
O=C(/C=C/Sc1ccccc1)c1ccccc1,79*,11,21,-53,68,-29
COc1ccc(C(NC(=O)C2CCN(CCOc3ccc(Cl)cc3Cl)CC2)c2ccccc2C)cn1 (stereo not given),1,.,13,-17,-7,-24
COc1cc(/C=C2/CC/C(=C/c3ccc(O)c(OC)c3)C2=O)ccc1O,-34,14,44,-19,-4,-23
SMILES,Peg3 prom inh,TRPM1 prom inh,CF NFkB inh,HIF-2a block,Shn3 3UTR inh,KKLEB cytotox
CC1CC(C)CN(CCCNC(=O)CN2C(=O)COc3ccc(S(=O)(=O)N4CCOCC4)cc32)C1 (stereo not given),5,2,14,18,-16,-4
O=C(CNC(=O)c1cccc(Br)c1)N/N=C/c1cc(Br)cc(Br)c1O,54*,-4,16,15,-19,1
Cn1c(=O)c2c(nc(SCCCC#N)n2Cc2c(F)cccc2Cl)n(C)c1=O,6,-4,0,6,14,-2
Cc1ccc(Sc2nc(-c3ccccc3)nnc2C(F)(F)F)cc1,105*,13,17,4,79,2
O=C(Nc1cccnc1)c1cccc(S(=O)(=O)N2CCc3ccccc32)c1,29,18,6,30,24,3
COc1ccc2c(c1OC)C(=O)N1c3ccccc3SC21 (stereo not given),-332,-41,-6,-244,-49,-4
CCOc1cccc(-c2c(C(=O)N/N=C(\C)c3ccncc3)nnn2-c2nonc2N)c1,17,2,-3,17,-2,5
c1cnc2ccc(-c3ccc4ncccc4c3)cc2c1,-189,-32,58*,-56,-15,-33
COC(=O)c1ccc(C(=O)OC)c(NC(=O)N2c3ccccc3Sc3ccccc32)c1,16,-1,54*,12,67,-54*
COc1ccc(CN2CCN(C(c3ccc(F)cc3)c3ccc(F)cc3)CC2)c(OC)c1OC,77*,13,22,-18,-13,0
CCOc1ccc(/C=C/C(=O)c2ccccc2)cc1OC,-203,-45,0,-145,-66,-12
Cc1ccc(CNC(=O)c2ccc3c(=O)c(O)c(-c4ccc(C)cc4)[nH]c3c2)cc1,28,56,-10,17,87*,-10
CCOC(=O)c1c(NC(=O)COc2ccccc2)sc2c1CC(C)(C)NC2(C)C,75*,7,44,20,12,-40
O=C(NC(=S)NCc1ccccc1)c1ccccc1,-21,104*,6,-12,13,-2
Cn1nc2c3cc(F)ccc3n(Cc3ccc(F)cc3)cc-2c1=O,31,-1,8,18,-9,-1
CC(=O)N1c2ccc(S(=O)(=O)N3CCCCC3)cc2CC1C(=O)NCc1ccccc1C (stereo not given),-23,1,25,-5,-9,-14
O=C(/C=C\Nc1ccccc1Br)c1ccc2c(c1)OCO2,-32,44,-7,-28,34,-75*
CN1CCN(/N=C/c2ccc(N(c3ccccc3)c3ccccc3)cc2)CC1,97*,-16,38,90*,1,-43
